This passage reports z-score and composite z-score results from PubChem BioAssay.

Test [1] can be described thus: optical density shifts of acrAB sulA E. coli – strain DRC41, OD650, 48 h, E. coli filamentation inducer project, primary screen (AID 1152).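 Note: E. coli MC1000 strain DRC41 lacking acrAB efflux pump and sulA.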 Conditions: higher = more signal, called active from +8 up or from −8 down.
Test [2] can be described thus: probe aLefty1 binding on compound microarray – biochemical, small-molecule microarray, 635/667 nm fluorescence, primary screen (AID 1153).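 Note: score merges spot fluorescence with signal-to-noise ratio from the scanned slide images.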 Conditions: higher = more signal.
A short description of test [3]: plasmodial surface anion channel blockers, osmotic lysis – cell-based, P. falciparum Indochina, OD700, 1 h, primary screen (AID 1154). Conditions: P. falciparum Indochina infected RBC osmotic lysis, higher = more signal, called active from +8 up or from −8 down.
Test [4] is described as follows: plasmodial surface anion channel blockers, osmotic lysis – cell-based, P. falciparum Indochina, OD700, 2 h, primary screen (AID 1155).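 Note: lysis reports solute entry through the parasite surface anion channel PSAC.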 Conditions: P. falciparum Indochina infected erythrocytes, higher = more signal, called active from +8 up or from −8 down.
A short description of test [5]: changes in parasitized red cell lysis, either direction – P. falciparum Indochina, OD700, 3 h, PSAC antagonist project, primary screen (AID 1156). Conditions: P. falciparum-infected erythrocytes, osmotic lysis, higher = more signal, called active from +8 up or from −8 down.
The nature of test [6]: plasmodial surface anion channel blockers, osmotic lysis – cell-based, P. falciparum Indochina, OD700, 18 h, primary screen (AID 1157). Conditions: P. falciparum Indochina infected erythrocytes, osmotic lysis OD700, 18 h; higher = more signal, called active from +8 up or from −8 down.
Test [7] in a line: S6 kinase pathway phospho-S6 level changes – cell-based, A549, cytoblot, luminescence, serum-stimulated, primary screen (AID 1158).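 Note: serum-stimulated A549 lung adenocarcinoma cells; signal is phosphorylated S6 detected by cytoblot immunostaining with HRP secondary.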 Conditions: 5 h, higher = more signal.
Test [8] addresses NADPH oxidase 2 (Homo sapiens) (UniProt P04839). Nature of the test: compounds shifting NOX2 Amplex Red fluorescence – cell-based, HEK293-NOX2, PMA-stimulated, NOX inhibitor project, primary screen (AID 1159). Note: test concentration not given here. Conditions: 45 min, higher = more signal, called active from +8 up or from −8 down.
The target of test [9] is NADPH oxidase 4 (Homo sapiens) (UniProt Q9NPH5). The experiment in a line: compounds shifting NOX4 Amplex Red fluorescence – cell-based, HEK293-NOX4, tetracycline-induced, NOX inhibitor project, primary screen (AID 1160). Conditions: HEK293-NOX4, Amplex Red H2O2 fluorescence, 45 min; higher = more signal, called active from +8 up or from −8 down.
Chain of NADPH oxidase 4 (Homo sapiens) (Q9NPH5 whole entry, looked up): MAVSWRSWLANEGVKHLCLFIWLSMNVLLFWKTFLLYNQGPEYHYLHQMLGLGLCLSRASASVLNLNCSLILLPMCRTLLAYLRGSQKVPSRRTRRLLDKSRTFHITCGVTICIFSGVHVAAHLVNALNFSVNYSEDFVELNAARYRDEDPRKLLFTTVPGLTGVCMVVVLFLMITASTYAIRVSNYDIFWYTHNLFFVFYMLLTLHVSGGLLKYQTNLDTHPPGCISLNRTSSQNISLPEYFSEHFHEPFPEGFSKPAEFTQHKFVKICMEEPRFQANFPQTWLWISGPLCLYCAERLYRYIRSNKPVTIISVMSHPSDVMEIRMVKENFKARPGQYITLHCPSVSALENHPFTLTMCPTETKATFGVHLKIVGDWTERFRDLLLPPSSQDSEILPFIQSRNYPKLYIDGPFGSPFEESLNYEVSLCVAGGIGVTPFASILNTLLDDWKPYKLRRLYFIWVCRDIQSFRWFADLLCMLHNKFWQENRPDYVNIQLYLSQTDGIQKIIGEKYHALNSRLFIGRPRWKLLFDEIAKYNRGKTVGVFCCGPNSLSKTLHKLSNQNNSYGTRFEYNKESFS
The target of test [10] is NADPH oxidase 5 (Homo sapiens) (UniProt Q96PH1). Nature of the test: compounds shifting NOX5 Amplex Red fluorescence – cell-based, HEK293-NOX5, NOX inhibitor project, primary screen (AID 1161). Conditions: HEK293-NOX5, ionomycin, 45 min, higher = more signal.
Chain of NADPH oxidase 5 (Homo sapiens) (Q96PH1 whole entry, looked up): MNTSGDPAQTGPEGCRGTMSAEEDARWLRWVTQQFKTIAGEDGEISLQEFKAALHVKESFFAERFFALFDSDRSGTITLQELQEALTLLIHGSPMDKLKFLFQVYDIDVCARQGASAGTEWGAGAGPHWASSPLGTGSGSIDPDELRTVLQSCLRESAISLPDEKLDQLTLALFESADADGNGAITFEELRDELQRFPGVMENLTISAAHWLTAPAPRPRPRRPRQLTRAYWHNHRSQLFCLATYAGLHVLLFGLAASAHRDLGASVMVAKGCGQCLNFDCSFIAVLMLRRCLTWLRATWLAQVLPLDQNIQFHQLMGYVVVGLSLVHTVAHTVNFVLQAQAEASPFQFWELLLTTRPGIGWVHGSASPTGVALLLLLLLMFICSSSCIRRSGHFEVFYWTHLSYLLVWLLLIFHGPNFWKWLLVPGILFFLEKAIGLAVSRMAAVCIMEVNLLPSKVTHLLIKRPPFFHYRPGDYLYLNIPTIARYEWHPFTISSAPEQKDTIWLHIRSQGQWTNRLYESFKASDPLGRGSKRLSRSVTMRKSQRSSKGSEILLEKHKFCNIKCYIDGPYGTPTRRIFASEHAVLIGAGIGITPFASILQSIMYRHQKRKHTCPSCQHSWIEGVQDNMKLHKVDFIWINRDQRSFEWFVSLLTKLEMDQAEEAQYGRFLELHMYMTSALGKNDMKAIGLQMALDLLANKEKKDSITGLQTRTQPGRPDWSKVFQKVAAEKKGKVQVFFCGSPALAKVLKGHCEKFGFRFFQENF
Test [11] is described as follows: compound effects on lung adenocarcinoma cell viability – A549, calcein-AM fluorescence, 48 h, basal, profiling panel (AID 1162). Note: test concentration not given here. Conditions: higher = more signal.
Test [12] can be described thus: compound effects on differentiated 3T3-L1 adipocyte viability – cell-based, 3T3-L1 adipocytes, calcein-AM fluorescence, 48 h, basal, profiling panel (AID 1163). Note: test concentration not given here. Conditions: 3T3-L1 adipocytes viability, higher = more signal.
Test [13] can be described thus: compound effects on hepatocellular carcinoma cell viability – HepG2, calcein-AM fluorescence, 48 h, basal, profiling panel (AID 1164). Note: test concentration not given here. Conditions: higher = more signal.
Test [14] is described as follows: compound effects on multiple myeloma cell viability – MM1S, calcein-AM fluorescence, 48 h, basal, profiling panel (AID 1165). Note: test concentration not given here. Conditions: higher = more signal.
The nature of test [15]: calcein-AM signal in unstimulated myeloma cells – cell-based, calcein-AM fluorescence, 48 h, PK04 Diversity Set, profiling panel (AID 1166).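 Note: cells grown under basal conditions without added stimulus; test concentration not given here.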 Conditions: RPMI8226 myeloma viability, higher = more signal.
The nature of test [16]: JC-1 mitochondrial signal, unstimulated HepG2 cells – cell-based, JC-1 fluorescence, 24 h, 100 nL compound, profiling panel (AID 1167). Note: test concentration not given here. Conditions: HepG2 mitochondrial potential, higher = more signal.
A short description of test [17]: JC-1 mitochondrial signal, unstimulated adipocytes – cell-based, JC-1 fluorescence, 3T3-L1 adipocytes, 24 h, 100 nL compound, profiling panel (AID 1168). Note: test concentration not given here. Conditions: JC-1 mitochondrial fluorescence, higher = more signal, called active from +8 up or from −8 down.
The nature of test [18]: JC-1 mitochondrial signal, unstimulated myeloma cells – cell-based, JC-1 fluorescence, RPMI8226, 24 h, 100 nL compound, profiling panel (AID 1169). Note: test concentration not given here. Conditions: JC-1 mitochondrial potential fluorescence, higher = more signal.
Test [19] in a line: JC-1 mitochondrial signal, unstimulated MM1S myeloma – cell-based, JC-1 fluorescence, 24 h, 100 nL compound, profiling panel (AID 1170). Note: test concentration not given here. Conditions: MM1S mitochondrial potential, higher = more signal.
Test [20] in a line: resazurin metabolic signal in A549 cells – cell-based, resazurin fluorescence, 24 h, PK04 Diversity Set, profiling panel (AID 1171). Note: test concentration not given here. Conditions: A549 viability, higher = more signal, called active from +8 up or from −8 down.

Activity calls are given as the source filed them.

Chain of NADPH oxidase 2 (Homo sapiens) (P04839 whole entry, looked up): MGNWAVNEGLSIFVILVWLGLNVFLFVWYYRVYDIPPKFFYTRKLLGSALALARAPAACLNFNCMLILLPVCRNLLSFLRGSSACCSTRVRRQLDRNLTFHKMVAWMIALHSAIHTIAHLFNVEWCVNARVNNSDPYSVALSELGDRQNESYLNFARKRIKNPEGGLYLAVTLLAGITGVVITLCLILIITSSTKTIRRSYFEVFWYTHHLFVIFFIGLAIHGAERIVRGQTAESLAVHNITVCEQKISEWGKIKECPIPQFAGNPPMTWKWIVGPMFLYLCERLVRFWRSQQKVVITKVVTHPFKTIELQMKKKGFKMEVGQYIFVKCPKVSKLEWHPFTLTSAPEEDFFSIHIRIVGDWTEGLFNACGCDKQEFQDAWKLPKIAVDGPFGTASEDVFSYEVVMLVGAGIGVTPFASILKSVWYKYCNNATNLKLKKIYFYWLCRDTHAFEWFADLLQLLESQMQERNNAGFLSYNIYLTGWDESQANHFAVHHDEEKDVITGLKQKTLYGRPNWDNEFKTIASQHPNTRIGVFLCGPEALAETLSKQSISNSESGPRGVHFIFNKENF

Turning to `CC(C)N1C(=O)C[C@@](C(=O)NC2CC2)(c2ccc([N+](=O)[O-])cc2)[C@H]1c1ccc(CO)cc1`, the z-score is 1.3 (inactive) in [1]; 2.45 (inactive) in [3]; -0.224 (inactive) in test [4]; 2.85 (inactive) in [5]; -0.9 (inactive) in [6]; 2.28 in test [7]. Further, the z-score is -0.281 (inactive) in test [8]; -1.89 (inactive) in [9]; -1.78 in test [10]; 0.219 in test [11]; 1.98 in [12]; 1.03 in test [13]. Also, the z-score is 0.941 in test [14]; -1.73 in test [15]; 0.347 in test [16]; -0.0995 (inactive) in test [17]; -0.416 in test [18]; 0.059 in test [19]. In test [20], the z-score was -0.0786 (inactive). Also, the composite z-score in test [2] is -0.231.

Turning to `Cc1ccc(S[C@]2(C(=O)NCC(F)(F)F)CC(=O)N(Cc3cc(C(F)(F)F)cc(C(F)(F)F)c3)[C@@H]2c2ccc(CO)cc2I)cc1`, the z-score in [1] was 0.168 (inactive); in test [3], 1.71 (inactive); in test [4], -0.0111 (inactive); in [5], 1.12 (inactive); in test [6], 0.449 (inactive); in test [7], 0.837. For the same molecule, the z-score is 1.63 (inactive) in [8]; -2.46 (inactive) in test [9]; -1.28 in test [10]; -0.369 in test [11]; -0.37 in [12]; -0.548 in test [13]. For the same molecule, the z-score in test [14] was -2.27; in [15], -2.64; in [16], -0.812; in test [17], -0.792 (inactive); in [18] it was -0.366; in test [19], -0.852. Besides, the z-score in [20] is 1.19 (inactive). Besides, in test [2], the composite z-score is -0.563.

Take `CCCN1C(=O)[C@]2(Cc3ccccc31)N=C(c1ccc(OCCCO)cc1)O[C@@H]2c1ccccc1`: the z-score in test [1] was -0.753 (inactive); in test [3], 30.9 (active); in [4], 25.5 (active); in test [5] it was 3.13 (inactive); in test [6], 2.19 (inactive); in [7], 0.117. In addition, the z-score in [8] is -3 (inactive); in test [9], -0.843 (inactive); in test [10], -1.8; in test [11], -1.29; in test [12] it was 1.07; in test [13] it was -1.46. The z-score in test [14] was -1.6; in [15] it was -4.4; in [16] it was -0.29; in test [17], -0.906 (inactive); in test [18] it was -1.17; in test [19] it was 0.278. Further, the z-score in test [20] is -1.6 (inactive). Further, in test [2], the composite z-score was found to be 0.643.

For `C=CC[C@]1(C(=O)N2CCCCC2)N=C(c2ccc(OCCCO)cc2)O[C@H]1c1ccccc1CN=[N+]=[N-]`, the z-score was 0.678 (inactive) in [1]; 23.1 (active) in test [3]; 4.57 (inactive) in [4]; 2.81 (inactive) in [5]; 1.08 (inactive) in test [6]; 0.83 in [7]. Also, the z-score in [8] is -3.31 (inactive); in test [9] it was -0.616 (inactive); in [10], -1.46; in test [11] it was -0.416; in test [12], 0.132; in [13], 0.61. The z-score is -1.11 in test [14]; -1.15 in test [15]; 0.574 in test [16]; 0.32 (inactive) in test [17]; -1.31 in test [18]; -0.576 in test [19]. The z-score in [20] was 0.482 (inactive). The molecule further displayed a composite z-score in test [2] of 0.454.

Consider `C=CCNC(=O)[C@@H]1[C@H]2C(=O)O[C@H](c3ccccc3)[C@H](c3ccccc3)N2[C@H](c2ccccc2OCCO)[C@@]12C(=O)Nc1ccc(C#CCCO)cc12`, for which the z-score was -2.32 (inactive) in test [1]; 5.68 (inactive) in test [3]; 1.15 (inactive) in test [4]; 0.206 (inactive) in test [5]; 0.778 (inactive) in test [6]; 0.0309 in test [7]. Also, the z-score in [8] is 0.734 (inactive); in test [9], 0.627 (inactive); in [10] it was 0.849; in [11], -0.368; in test [12] it was 0.953; in [13], 0.151. For the same molecule, the z-score in [14] is -0.66; in [15] it was -0.485; in test [16], -0.699; in [17], 0.959 (inactive); in test [18], -0.435; in test [19], -0.608. Besides, in test [20], the z-score is 0.322 (inactive). For the same molecule, the composite z-score in test [2] is -0.674.

In the case of `CCCCC(=C=CC[C@H](O)c1ccc(OCCO)cc1)CCO`, the z-score in [1] was -0.495 (inactive); in [3] it was 12.9 (active); in test [4] it was 1.77 (inactive); in test [5], 1.06 (inactive); in test [6], 0.627 (inactive); in test [7] it was -0.517. For the same molecule, the z-score in test [8] was -0.649 (inactive); in [9] it was -0.798 (inactive); in test [10] it was -2.06; in test [11], -0.113; in test [12] it was 0.524; in [13], 0.761. Moreover, the z-score was -2.4 in test [14]; 0.0135 in [15]; -1.25 in test [16]; -0.968 (inactive) in test [17]; -0.573 in [18]; -0.952 in test [19]. In addition, the z-score in [20] was 0.533 (inactive). Besides, the composite z-score in test [2] is -0.0967.

As to `[N-]=[N+]=Nc1ccccc1C[C@@]1(C(=O)N2CCOCC2)N=C(c2ccc(OCCCO)cc2)O[C@@H]1c1ccccc1`, the z-score in [1] is 0.345 (inactive); in test [3], 28.5 (active); in [4], 23.8 (active); in test [5] it was 3.6 (inactive); in [6], 2.07 (inactive); in test [7] it was -0.0419. Besides, the z-score was 0.437 (inactive) in test [8]; 0.265 (inactive) in test [9]; -1.66 in test [10]; 0.239 in test [11]; -0.231 in [12]; 1.01 in test [13]. Also, the z-score is -1.92 in [14]; -2.57 in test [15]; 1.02 in test [16]; 0.752 (inactive) in [17]; -1.23 in test [18]; -0.324 in test [19]. In addition, the z-score in [20] is -1.07 (inactive). Moreover, in [2], the composite z-score was -0.88.

Turning to `COc1ccc([C@H]2OC[C@@H]3C[C@H](Cc4ccccc4)C(=O)N32)cc1`, the z-score in [1] was -0.446 (inactive); in test [3], 1.96 (inactive); in test [4], 0.92 (inactive); in test [5] it was -0.356 (inactive); in test [6] it was 0.284 (inactive); in test [7], -0.133. The z-score in test [8] was 0.829 (inactive); in [9], 0.284 (inactive); in test [10] it was 0.695; in [11], -0.799; in test [12], -0.835; in [13], -0.459. Also, the z-score is 0.191 in [14]; -0.598 in test [15]; -0.703 in test [16]; 0.0558 (inactive) in test [17]; 0.00274 in [18]; -0.393 in test [19]. Further, the z-score in [20] is -0.116 (inactive). In addition, in test [2], the composite z-score was found to be 0.015.
